A short description of test [1]: NCI Yeast Anticancer Drug Screen. Data for the rad50 strain (AID 155).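 Also: 0% = growth of vehicle-only cultures of the same strain.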 Particulars: S. cerevisiae rad50 strain growth inhibition, hits give high values. An outline of the steps: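 Growth of the mutant yeast was measured after compound exposure and referenced to vehicle-treated cultures.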
Test [2] can be described thus: NCI Yeast Anticancer Drug Screen. Data for the mec2-1 strain (AID 157). Particulars: S. cerevisiae mec2-1 strain, hits give high values. An outline of the steps: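 Strain: mec2-1 (DNA repair/cell cycle alteration). Compound exposure, then growth measured; inhibition expressed relative to vehicle.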
A short description of test [3]: NCI Yeast Anticancer Drug Screen. Data for the sgs1 mgt1 strain (AID 161).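 Also: 0% = growth of cultures given vehicle only.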 The note with it: S. cerevisiae sgs1 mgt1 strain, hits give high values. An outline of the steps:
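Genetically altered yeast, compound exposure, growth inhibition relative to vehicle.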

A short description of test [4]: NCI Yeast Anticancer Drug Screen. Data for the cln2 rad14 strain (AID 165).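 Also: 0% = growth equal to vehicle treated cultures.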 Particulars: S. cerevisiae cln2 rad14 strain, hits give high values. The gist of the method:
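Compounds are applied to the cln2 rad14 yeast strain, and growth is then compared with that of vehicle-treated cultures to give inhibition.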

The nature of test [5]: NCI Yeast Anticancer Drug Screen. Data for the bub3 strain (AID 167). Particulars: S. cerevisiae bub3 mutant strain, hits give high values. An outline of the steps: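 Whole-cell yeast assay. The mutant strain was incubated with compounds, and growth inhibition was determined by comparison with vehicle-treated cells.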
Test [6] is described as follows: NCI Yeast Anticancer Drug Screen. Data for the mlh1 rad18 strain (AID 175). Particulars: S. cerevisiae mlh1 rad18 strain growth inhibition, hits give high values. An outline of the steps:
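Read-out is yeast growth inhibition, calculated against vehicle-only controls. The compound was applied to a strain engineered with DNA damage repair alterations.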

Setting [7] is: at 5.0 µM (retest, dose inferred, filed as 0.5).
Where [8] appears, read: at 50.0 µM (retest, dose inferred, filed as 5.0).

This is part of a sample that, as a whole, favours compounds with a hit. Of some 79,000 tested, about 15% had one in any assay. Values without a mark were called inactive. The source made the active and inactive calls. Rule as the data show it: active = growth inhibition above about 70%; inactive = the rest.

Turning to `CCOc1ccc(C(=O)CCN2CCOCC2)cc1`, the growth inhibition in test [1] (setting [7]) was 8%; in test [1] (setting [8]), 40%; in test [1] (at 50.0 µM) it was 77.5% (active); in test [2] (setting [7]) it was 14%; in test [2] (setting [8]), 27%; in test [2] (at 50.0 µM), 42.1%. Also, the growth inhibition is 20% in test [3] (setting [7]); 53% in test [3] (setting [8]); 57% in test [3] (at 50.0 µM); 15% in test [4] (setting [7]); 59% in test [4] (setting [8]); 52.9% in test [4] (at 50.0 µM). Besides, the growth inhibition in test [5] (setting [7]) was 14%; in test [5] (setting [8]), 46%; in test [5] (at 50.0 µM), 46%; in test [6] (setting [7]), 6%; in test [6] (setting [8]) it was 35%; in test [6] (at 50.0 µM), 55.3%.

For the compound `Nc1ccccc1C(=O)/C=C/c1ccccc1`, the growth inhibition in test [1] (setting [7]) is 19%; in test [1] (setting [8]), 73% (active); in test [1] (at 50.0 µM), 98.8% (active); in test [2] (setting [7]), 4%; in test [2] (setting [8]), 57%; in test [2] (at 50.0 µM), 99% (active). The growth inhibition in test [3] (setting [7]) is -2%; in test [3] (setting [8]) it was 70% (active); in test [3] (at 50.0 µM), 94.6% (active); in test [4] (setting [7]), -23%; in test [4] (setting [8]), 27%; in test [4] (at 50.0 µM) it was 80.1% (active). Moreover, the growth inhibition in test [5] (setting [7]) was 11%; in test [5] (setting [8]) it was 73% (active); in test [5] (at 50.0 µM), 99.2% (active); in test [6] (setting [7]), 21%; in test [6] (setting [8]), 84% (active); in test [6] (at 50.0 µM), 96.8% (active).

Consider `COc1ccccc1C1c2cc3c(cc2OC(N2CCOCC2)C1C)OCO3` (configuration not stated), for which the growth inhibition is 15% in test [1] (setting [7]); 18% in test [1] (setting [8]); 37.2% in test [1] (at 50.0 µM); 9% in test [2] (setting [7]); 9% in test [2] (setting [8]); 14.2% in test [2] (at 50.0 µM). Further, the growth inhibition in test [3] (setting [7]) is 26%; in test [3] (setting [8]), 47%; in test [3] (at 50.0 µM), 26.4%; in test [4] (setting [7]) it was 25%; in test [4] (setting [8]), 56%; in test [4] (at 50.0 µM), 18.3%. Moreover, the growth inhibition in test [5] (setting [7]) was 18%; in test [5] (setting [8]), 57%; in test [5] (at 50.0 µM), 40.8%; in test [6] (setting [7]) it was 9%; in test [6] (setting [8]), 32%; in test [6] (at 50.0 µM) it was 59.5%.

With `Nn1c(-c2ccccc2)nn(C(=O)c2ccccc2)c1=O`, the growth inhibition in test [1] (setting [7]) is 0%; in test [1] (setting [8]), 39%; in test [1] (at 50.0 µM), 39.5%; in test [2] (setting [7]), -2%; in test [2] (setting [8]), 45%; in test [2] (at 50.0 µM) it was 39.7%. Also, the growth inhibition in test [3] (setting [7]) is 15%; in test [3] (setting [8]), 50%; in test [3] (at 50.0 µM), 60%; in test [4] (setting [7]), -1%; in test [4] (setting [8]) it was 8%; in test [4] (at 50.0 µM), 30.4%. The growth inhibition is -3% in test [5] (setting [7]); 62% in test [5] (setting [8]); 14.7% in test [5] (at 50.0 µM); 1% in test [6] (setting [7]); 58% in test [6] (setting [8]); 87.7% (active) in test [6] (at 50.0 µM).

For `c1ccc(Nc2nnc3nc(-c4ccccc4)c(-c4ccccc4)nn23)cc1`, the growth inhibition in test [1] (setting [7]) was 12%; in test [1] (setting [8]) it was 60%; in test [1] (at 50.0 µM) it was 65.2%; in test [2] (setting [7]), 12%; in test [2] (setting [8]) it was 82% (active); in test [2] (at 50.0 µM), 55.1%. For the same compound, the growth inhibition in test [3] (setting [7]) was 19%; in test [3] (setting [8]) it was 91% (active); in test [3] (at 50.0 µM), 91.5% (active); in test [4] (setting [7]), -1%; in test [4] (setting [8]), 41%; in test [4] (at 50.0 µM), 33%. The growth inhibition in test [5] (setting [7]) is 6%; in test [5] (setting [8]), 39%; in test [5] (at 50.0 µM) it was 36.1%; in test [6] (setting [7]), 5%; in test [6] (setting [8]), 84% (active); in test [6] (at 50.0 µM) it was 70.1% (active).

As for `Clc1nc(Cl)c(Cc2ccccc2)c(Cl)n1`, the growth inhibition was 43% in test [1] (setting [7]); 97% (active) in test [1] (setting [8]); 91% (active) in test [1] (at 50.0 µM); 50% in test [2] (setting [7]); 99% (active) in test [2] (setting [8]); 93.4% (active) in test [2] (at 50.0 µM). For the same compound, the growth inhibition is 38% in test [3] (setting [7]); 100% (active) in test [3] (setting [8]); 90.7% (active) in test [3] (at 50.0 µM); 34% in test [4] (setting [7]); 94% (active) in test [4] (setting [8]); 89.2% (active) in test [4] (at 50.0 µM). The growth inhibition was 49% in test [5] (setting [7]); 99% (active) in test [5] (setting [8]); 87.2% (active) in test [5] (at 50.0 µM); 78% (active) in test [6] (setting [7]); 97% (active) in test [6] (setting [8]); 88.5% (active) in test [6] (at 50.0 µM).

For the compound `Cc1cc2ccc(N)nc2[nH]c1=O`, the growth inhibition was -7% in test [1] (setting [7]); -4% in test [1] (setting [8]); 25.6% in test [1] (at 50.0 µM); -2% in test [2] (setting [7]); -3% in test [2] (setting [8]); 27.2% in test [2] (at 50.0 µM). For the same compound, the growth inhibition in test [3] (setting [7]) is -4%; in test [3] (setting [8]), 0%; in test [3] (at 50.0 µM) it was 10.3%; in test [4] (setting [7]), -3%; in test [4] (setting [8]) it was -1%; in test [4] (at 50.0 µM), 85.4% (active). Also, the growth inhibition in test [5] (setting [7]) was 1%; in test [5] (setting [8]), 5%; in test [5] (at 50.0 µM), 12.7%; in test [6] (setting [7]), -2%; in test [6] (setting [8]) it was 1%; in test [6] (at 50.0 µM) it was 24.8%.

For `CCCCC(=O)N/N=C(\C)[C@]1(O)Cc2c(O)c3c(c(O)c2[C@@H](OC2CC(N)C(O)C(C)O2)C1)C(=O)c1c(OC)cccc1C3=O` (some centres not stated), the growth inhibition in test [1] (setting [7]) is 64%; in test [1] (setting [8]), 97% (active); in test [1] (at 50.0 µM), 98.7% (active); in test [2] (setting [7]), -12%; in test [2] (setting [8]), 97% (active); in test [2] (at 50.0 µM), 99.2% (active). Also, the growth inhibition in test [3] (setting [7]) was 17%; in test [3] (setting [8]), 97% (active); in test [3] (at 50.0 µM), 51.5%; in test [4] (setting [7]) it was 8%; in test [4] (setting [8]) it was 89% (active); in test [4] (at 50.0 µM) it was 97.1% (active). In addition, the growth inhibition in test [5] (setting [7]) was 15%; in test [5] (setting [8]) it was 98% (active); in test [5] (at 50.0 µM), 98.5% (active); in test [6] (setting [7]), 17%; in test [6] (setting [8]), 97% (active); in test [6] (at 50.0 µM), 98.5% (active).

With `O=c1oc2c3ccc4ccccc4c3n(CCCN3CCCCC3)c2c2ccccc12`, the growth inhibition was 81% (active) in test [1] (setting [7]); 81% (active) in test [1] (setting [8]); 54.4% in test [1] (at 50.0 µM); 17% in test [2] (setting [7]); 17% in test [2] (setting [8]); 82.8% (active) in test [2] (at 50.0 µM). The growth inhibition in test [3] (setting [7]) was 35%; in test [3] (setting [8]) it was 35%; in test [3] (at 50.0 µM) it was 87.4% (active); in test [4] (setting [7]), 27%; in test [4] (setting [8]), 27%; in test [4] (at 50.0 µM), 76% (active). Also, the growth inhibition in test [5] (setting [7]) was -4%; in test [5] (setting [8]), -4%; in test [5] (at 50.0 µM) it was 84.8% (active); in test [6] (setting [7]), -13%; in test [6] (setting [8]), -13%; in test [6] (at 50.0 µM), 87.3% (active).
